Measurements published in PubChem BioAssay (Tox21).
Records with an inconclusive call do not appear. Entries that show only a call come without a potency. Active and inactive are the calls of the source. Unless noted, calls follow the shape of the dose curve; as a rule, active = well fitted curve in the direction sought with a large enough effect in the repeat runs; inconclusive = weak or mixed curves; inactive = no such curve, though single readings can be large; an effect the other way counts as inactive or inconclusive.

Key:
[1] = qHTS assay to identify small molecule antagonists of the peroxisome proliferator-activated receptor delta (PPARd) signaling pathway - cell viability counter screen (AID 743213); also: nearly all actives have a fitted effect of over 50% in size; also: potency is read from the fitted curve at half-maximal effect
Method in brief: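 Cytotoxicity counter screen: CellTiter-Glo luminescence read 30 min after addition, in the same wells as the reporter assay. There, PPARd UAS-bla HEK293H cells (3000/well) were treated 17 h at 37 C with compound and 300 nM L165041.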

[2] = qHTS assay to identify small molecule agonists of the vitamin D receptor (VDR) signaling pathway - cell viability counter screen (AID 743224); also: nearly all actives have a fitted effect of over 50% in size; also: potency is read from the fitted curve at half-maximal effect
Method in brief: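 Plated VDR-bla cells (4 h, 37C) received compound, incubated 16 h, then LiveBLAzer substrate 2 h RT; CellTiter-Glo added afterwards, luminescence read at 30 min.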

[3] = qHTS assay to identify small molecule agonists of the NFkB signaling pathway - cell viability counter screen (AID 1159515; calls by dose curve; also: nearly all actives have a fitted effect of over 55% in size; also: potency is read from the fitted curve at half-maximal effect)
Method in brief: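 Using the same wells as the NFkB reporter read, ME-180 NFkB-bla cells given compounds for 5 hr were assessed for viability via CellTiter-Glo, with luminescence taken after a 30 min room-temperature incubation.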

[4] = qHTS assay to identify small molecule agonists of the endoplasmic reticulum stress response signaling pathway - cell viability counter screen (AID 1159517; calls by dose curve; also: nearly all actives have a fitted effect of over 50% in size; also: potency is read from the fitted curve at half-maximal effect)
Method in brief: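 HeLa cells carrying an ESRE-driven beta-lactamase reporter receive compound for 5 hr at 37 C. Cell viability is then gauged with CellTiter-Glo by luminescence, 30 min at room temperature.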

[5] = biological target: Nuclear receptor ROR-gamma (Homo sapiens) (UniProt P51449); assay: qHTS assay to identify small molecule antagonists of the retinoid-related orphan receptor gamma (ROR-gamma) signaling pathway (AID 1159521; also: nearly all actives have a fitted effect of over 50% in size; also: potency is read from the fitted curve at half-maximal effect)
Method in brief: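 Decreased RORE-driven luciferase luminescence indicates antagonism. Tet-on RORγ CHO cells received compound, then 1 uM final doxycycline 2 h later; signal read after 16 h incubation.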

[6] = qHTS assay to identify small molecule agonists of the peroxisome proliferator-activated receptor delta (PPARd) signaling pathway - cell viability counter screen (AID 743211); also: nearly all actives have a fitted effect of over 55% in size; also: potency is read from the fitted curve at half-maximal effect
Method in brief: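 qHTS cell viability: PPARd-bla HEK293H; 17 h cpd, 37C; CellTiter-Glo, luminescence at 30 min RT.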

[7] = biological target: Peroxisome proliferator-activated receptor delta (Homo sapiens) (UniProt Q03181); assay: qHTS assay to identify small molecule agonists of the peroxisome proliferator-activated receptor delta (PPARd) signaling pathway (AID 743212; calls by dose curve)
Method in brief: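 HEK293H PPARd-bla cells; 5 h preincubation 37 C/5% CO2; compound (DMSO) 37 C; LiveBLAzer B/G FRET substrate 2 h RT; fluorescence intensity.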

[8] = biological target: Bile acid receptor (Homo sapiens) (UniProt Q96RI1); assay: qHTS assay to identify small molecule antagonists of the farnesoid-X-receptor (FXR) signaling pathway (AID 743217; active = well fitted inhibition curve with a large enough effect in the signal ratio in the repeat runs, not every such curve was filed as active; the % refers to the signal ratio; also: potency is read from the fitted curve at half-maximal effect)
Method in brief: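 GeneBLAzer FXR-UAS-bla HEK 293T, CDCA-stimulated (50 uM final). Compound treatment 16 h, 37 °C. Detection: beta-lactamase cleavage of B/G FRET substrate, fluorescence.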

[9] = qHTS assay to identify small molecule agonists of the farnesoid-X-receptor (FXR) signaling pathway - cell viability counter screen (AID 743218); also: nearly all actives have a fitted effect of over 45% in size; also: potency is read from the fitted curve at half-maximal effect
Method in brief: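 Parallel cytotoxicity test: compound-treated (16 h, 37 C) HEK 293T FXR-bla reporter cells were lysed with CellTiter-Glo and luminescence recorded.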

[10] = biological target: Bile acid receptor (Homo sapiens) (UniProt Q96RI1); assay: qHTS assay to identify small molecule agonists of the farnesoid-X-receptor (FXR) signaling pathway (AID 743220; active = well fitted activation curve with a large enough effect in the signal ratio in the repeat runs, not every such curve was filed as active; the % refers to the signal ratio)
Method in brief: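 Beta-lactamase reporter under UAS control in GeneBLAzer FXR HEK 293T cells (5000/well) measured with LiveBLAzer FRET substrate after 2 h at room temperature. Compound exposure lasted 16 h at 37C.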

[11] = qHTS assay to identify small molecule antagonists of the farnesoid-X-receptor (FXR) signaling pathway - cell viability counter screen (AID 743221; active = well fitted cell-killing curve with a large enough effect in the repeat runs, not every such curve was filed as active; also: nearly all actives have a fitted effect of over 50% in size; also: potency is read from the fitted curve at half-maximal effect)
Method in brief: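 After a 5 h settling period, FXR-bla HEK 293T cells receive compound and chenodeoxycholic acid (50 uM final) and incubate 16 h at 37 C; CellTiter-Glo luminescence, read after 30 min at room temperature, reports cell viability.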

[12] = biological target: Vitamin D3 receptor (Homo sapiens) (UniProt P11473); assay: qHTS assay to identify small molecule agonists of the vitamin D receptor (VDR) signaling pathway (AID 743222; calls by dose curve)
Method in brief: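 In VDR-bla cells, compound-induced beta-lactamase expression is quantified by FRET substrate fluorescence. Treatment lasts 16 h at 37C; substrate develops 2 h at room temperature.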

[13] = qHTS assay to identify small molecule antagonists of the vitamin D receptor (VDR) signaling pathway - cell viability counter screen (AID 743225); also: nearly all actives have a fitted effect of over 50% in size; also: potency is read from the fitted curve at half-maximal effect
Method in brief: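 Parallel cytotoxicity test: VDR-UAS-bla HEK 293T, 3 nM (final) 1-alpha,25-dihydroxyvitamin D3 with test compound, 16 h, 37C. Endpoint is CellTiter-Glo luminescence in the same wells.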

[14] = qHTS assay to identify small molecule antagonists of the retinoid-related orphan receptor gamma (ROR-gamma) signaling pathway - cell viability counter screen (AID 1159520); also: nearly all actives have a fitted effect of over 50% in size; also: potency is read from the fitted curve at half-maximal effect
Method in brief: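 Cytotoxicity was read from cellular ATP (CellTiter-Glo luminescence) after 16 hr at 37 C with 1 uM doxycycline induction. The inducer was added 2 hr after compound transfer to Tet-on ROR gamma CHO cells.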

[15] = qHTS assay to identify small molecule agonists of the AP-1 signaling pathway - cell viability counter screen (AID 1159525; calls by dose curve; also: nearly all actives have a fitted effect of over 55% in size; also: potency is read from the fitted curve at half-maximal effect)
Method in brief: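 Luminescent ATP readout (Cell Titer Glo, 30 min RT), normalised to DMSO and tetra n-octyl ammonium bromide controls. Cells were ME-180 AP-1-bla in 0.5% dialyzed FBS Opti-MEM, with a 5 h, 37 °C compound exposure.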

[16] = qHTS assay to identify small molecule agonists of the AP-1 signaling pathway (AID 1159526; calls by dose curve)
[17] = biological target: Peroxisome proliferator-activated receptor delta (Homo sapiens) (UniProt Q03181); assay: qHTS assay to identify small molecule antagonists of the peroxisome proliferator-activated receptor delta (PPARd) signaling pathway (AID 743215; active = well fitted inhibition curve with a large enough effect in the signal ratio in the repeat runs, not every such curve was filed as active; the % refers to the signal ratio;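 also: cells stimulated with agonist L165041 at 300 nM final during compound exposure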; also: potency is read from the fitted curve at half-maximal effect)
Method in brief: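 HEK293H UAS-bla, PPARd; agonist L165041 300 nM final with cpd in DMSO; 37 C 17 h; FRET substrate, RT 2 h; fluorescence intensity.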

[18] = biological target: Vitamin D3 receptor (Homo sapiens) (UniProt P11473); assay: qHTS assay to identify small molecule antagonists of the vitamin D receptor (VDR) signaling pathway (AID 743223; active = well fitted inhibition curve with a large enough effect in the signal ratio in the repeat runs, not every such curve was filed as active; the % refers to the signal ratio)
Method in brief: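 Reporter line VDR-bla; stimulus 1alpha,25-(OH)2 vitamin D3, 3 nM final; compound co-addition, 16 h 37C/5% CO2; LiveBLAzer B/G substrate 2 h RT; fluorescence intensity.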

[19] = biological target: Retinoic acid receptor RXR-alpha (Homo sapiens) (UniProt P19793); assay: qHTS assay to identify small molecule agonists of the RXR signaling pathway (AID 1159527; calls by dose curve; also: nearly all actives have a fitted effect of over 35% in size)
Method in brief: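 16 hr incubation of compound-treated RXR-alpha-UAS-bla HEK 293T cells (2% charcoal-stripped FBS, 37 C) preceded a 2 hr room-temperature LiveBLAzer FRET substrate step and blue/green fluorescence measurement.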

Chain of Bile acid receptor (Homo sapiens) (Q96RI1 whole entry, looked up): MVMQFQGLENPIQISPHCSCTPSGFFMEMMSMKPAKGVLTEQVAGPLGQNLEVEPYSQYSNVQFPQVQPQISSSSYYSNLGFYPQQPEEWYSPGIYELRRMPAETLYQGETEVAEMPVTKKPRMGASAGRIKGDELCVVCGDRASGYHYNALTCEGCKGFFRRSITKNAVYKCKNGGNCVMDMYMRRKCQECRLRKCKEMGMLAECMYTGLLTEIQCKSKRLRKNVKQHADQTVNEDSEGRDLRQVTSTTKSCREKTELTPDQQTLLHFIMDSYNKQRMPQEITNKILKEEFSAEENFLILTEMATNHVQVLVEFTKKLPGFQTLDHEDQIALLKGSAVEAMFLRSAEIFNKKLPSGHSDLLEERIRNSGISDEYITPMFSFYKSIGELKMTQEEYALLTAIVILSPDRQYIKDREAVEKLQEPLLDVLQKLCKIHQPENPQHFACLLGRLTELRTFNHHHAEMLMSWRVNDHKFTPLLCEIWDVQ
Chain of Peroxisome proliferator-activated receptor delta (Homo sapiens) (Q03181 whole entry, looked up): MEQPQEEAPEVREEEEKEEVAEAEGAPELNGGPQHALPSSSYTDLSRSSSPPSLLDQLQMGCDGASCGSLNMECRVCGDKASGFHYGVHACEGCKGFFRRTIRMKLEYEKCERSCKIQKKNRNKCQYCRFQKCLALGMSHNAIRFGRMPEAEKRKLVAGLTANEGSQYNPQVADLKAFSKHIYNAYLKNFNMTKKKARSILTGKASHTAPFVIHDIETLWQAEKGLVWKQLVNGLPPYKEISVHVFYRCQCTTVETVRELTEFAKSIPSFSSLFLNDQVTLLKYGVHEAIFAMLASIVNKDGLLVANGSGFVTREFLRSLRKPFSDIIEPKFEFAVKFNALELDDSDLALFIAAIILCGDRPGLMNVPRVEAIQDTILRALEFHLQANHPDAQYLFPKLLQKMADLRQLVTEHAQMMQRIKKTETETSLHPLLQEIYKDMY
Chain of Vitamin D3 receptor (Homo sapiens) (P11473 whole entry, looked up): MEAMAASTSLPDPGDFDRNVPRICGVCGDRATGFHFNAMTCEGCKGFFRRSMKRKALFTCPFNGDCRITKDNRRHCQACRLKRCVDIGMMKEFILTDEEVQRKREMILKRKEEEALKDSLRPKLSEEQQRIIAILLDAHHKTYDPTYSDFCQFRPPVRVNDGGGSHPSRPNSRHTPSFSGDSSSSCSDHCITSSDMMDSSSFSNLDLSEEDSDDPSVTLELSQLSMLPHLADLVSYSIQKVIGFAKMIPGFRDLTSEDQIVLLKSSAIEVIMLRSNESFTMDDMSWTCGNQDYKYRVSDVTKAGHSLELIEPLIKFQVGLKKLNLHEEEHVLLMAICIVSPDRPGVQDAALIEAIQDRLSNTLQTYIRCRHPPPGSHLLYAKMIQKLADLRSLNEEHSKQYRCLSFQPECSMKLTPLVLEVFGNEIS
Chain of Retinoic acid receptor RXR-alpha (Homo sapiens) (P19793 whole entry, looked up): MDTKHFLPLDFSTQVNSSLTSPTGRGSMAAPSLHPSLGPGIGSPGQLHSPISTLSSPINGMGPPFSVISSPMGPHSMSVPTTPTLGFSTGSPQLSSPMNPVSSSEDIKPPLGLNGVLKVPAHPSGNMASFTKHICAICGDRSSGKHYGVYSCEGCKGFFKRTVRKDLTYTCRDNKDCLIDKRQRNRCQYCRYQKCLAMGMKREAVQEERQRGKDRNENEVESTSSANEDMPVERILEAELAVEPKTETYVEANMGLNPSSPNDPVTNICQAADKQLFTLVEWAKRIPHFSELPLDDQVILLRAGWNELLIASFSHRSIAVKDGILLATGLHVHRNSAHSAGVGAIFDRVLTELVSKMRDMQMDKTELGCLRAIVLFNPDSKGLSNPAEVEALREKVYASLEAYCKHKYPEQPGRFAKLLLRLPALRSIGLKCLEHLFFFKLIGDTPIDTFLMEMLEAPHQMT

Compound	Potency [1]	Potency [2]	Potency [3]	Potency [4]	Potency [5]	Potency [6]	Potency [7]	Potency [8]	Potency [9]	outcome [10]	Potency [11]	Potency [12]	Potency [13]	Potency [14]	Potency [15]	Potency [16]	Potency [17]	Potency [18]	outcome [19]
CC(C)(O)c1cnn2c(-c3ccc(F)c(-c4c(F)cccc4C#N)c3)cnc2n1	inactive	27.5 µM (active)	inactive	inactive	61.1 µM (active)	–	–	–	–	–	–	–	–	–	–	–	–	–	–
CCOC(=O)OC1=C(c2cc(C)ccc2C)C(=O)NC12CCC(OC)CC2 (stereo not drawn)	inactive	inactive	inactive	–	inactive	inactive	inactive	inactive	inactive	inactive	inactive	inactive	inactive	inactive	inactive	inactive	–	–	–
O=[N+]([O-])O.O=[N+]([O-])O.[Cd]	5.49 µM (active)	1.74 µM (active)	inactive	inactive	–	1.95 µM (active)	–	–	12.3 µM (active)	–	6.16 µM (active)	–	19.5 µM (active)	–	–	–	–	–	–
O=C(CCl)Nc1ccccc1	inactive	24.5 µM (active)	inactive	inactive	–	49 µM (active)	–	–	inactive	inactive	–	–	49 µM (active)	27.3 µM (active)	–	–	17.4 µM (active)	–	–
Nc1ccccc1C(=O)OC/C=C/c1ccccc1	inactive	49.1 µM (active)	inactive	inactive	inactive	39 µM (active)	inactive	–	–	–	inactive	–	49.1 µM (active)	inactive	–	–	inactive	–	–
CCOCn1c(-c2ccc(Cl)cc2)c(C#N)c(Br)c1C(F)(F)F	30.9 µM (active)	3.47 µM (active)	inactive	–	0.686 µM (active)	19.5 µM (active)	–	–	12.3 µM (active)	–	27.5 µM (active)	–	4.9 µM (active)	9.69 µM (active)	inactive	–	–	–	–
Nc1ccc(Cc2ccc(N)c(Cl)c2)cc1Cl	–	–	inactive	inactive	inactive	–	–	–	–	–	inactive	–	–	inactive	–	–	–	–	–
O=[N+]([O-])c1ccc2ccc3cccc4ccc1c2c34	inactive	inactive	inactive	inactive	inactive	inactive	–	inactive	inactive	inactive	inactive	–	inactive	–	inactive	inactive	inactive	inactive	–
CN(C)c1ccc(N=Nc2ccccc2)cc1	inactive	inactive	inactive	–	inactive	inactive	inactive	inactive	inactive	inactive	inactive	–	inactive	inactive	inactive	inactive	inactive	inactive	–
C=CCC1=C(C)C(OC(=O)C2C(C=C(C)C)C2(C)C)CC1=O (stereo not drawn)	–	18.4 µM (active)	58.3 µM (active)	36.8 µM (active)	32.5 µM (active)	–	–	–	51.9 µM (active)	–	46.3 µM (active)	–	–	61.1 µM (active)	–	–	–	–	–
Cc1cc(N=Nc2ccccc2C)ccc1N	inactive	–	inactive	inactive	inactive	–	–	–	inactive	inactive	inactive	–	inactive	–	–	–	inactive	–	–
CCCCCCCCCCCCCN1CC(C)OC(C)C1 (stereo not drawn)	inactive	inactive	inactive	–	inactive	–	inactive	–	inactive	–	inactive	–	inactive	inactive	inactive	inactive	inactive	–	–
CC1(C)C(/C=C(\Cl)C(F)(F)F)C1C(=O)OC(C#N)c1cccc(Oc2ccccc2)c1 (stereo not drawn)	inactive	inactive	inactive	inactive	–	inactive	inactive	17.7 µM (active)	inactive	inactive	inactive	–	–	inactive	–	inactive	inactive	inactive	–
C[C@H]1CC[C@@H]2[C@@H](C)[C@H]3[C@H](C[C@H]4[C@@H]5CC=C6CC(O[C@@H]7O[C@H](CO)[C@H](O)[C@H](O[C@@H]8O[C@H](CO)[C@@H](O)[C@H](O)[C@H]8O)[C@H]7O[C@H]7O[C@@H](C)[C@H](O)[C@@H](O)[C@H]7O)CC[C@]6(C)[C@H]5CC[C@]34C)N2C1 (stereo partly drawn)	25.3 µM (active)	inactive	56.7 µM (active)	–	inactive	1.43 µM (active)	inactive	–	8.02 µM (active)	–	14.3 µM (active)	–	inactive	28.2 µM (active)	20.1 µM (active)	–	inactive	inactive	–
N#CC(Cl)Cl	inactive	inactive	inactive	–	inactive	inactive	–	–	inactive	–	inactive	–	inactive	inactive	inactive	inactive	–	inactive	inactive
